Potency data for 15 molecules are collected here from PubChem BioAssay (NCATS).

Test [1] addresses Glutathione peroxidase 1 (Homo sapiens) (UniProt P07203). Description: Primary qHTS Assay for Inhibitors of Recombinant Selenoprotein Glutathione Peroxidase 1 (GPX1) (AID 1845191). Note: nearly all actives have a fitted effect of over 65% in size. The method in brief:
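Recombinant GPX1 (10 nM final) was preincubated with compound for 30 min at room temperature, then reacted with 1 mM GSH, 0.5 mM CHP, 0.5 mM NADPH and 100 nM glutathione reductase; NADPH fluorescence (340/450 nm) was read at 0 and 15 min.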

In test [2] the target is Phospholipid hydroperoxide glutathione peroxidase GPX4 (Homo sapiens) (UniProt P36969). Briefly: Primary qHTS Assay for Inhibitors of Recombinant Selenoprotein Glutathione Peroxidase 4 (GPX4) (AID 1845192). Note: nearly all actives have a fitted effect of over 65% in size. The method in brief: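 GR-coupled readout: 100 nM GR, 1 mM GSH, 0.5 mM NADPH; NADPH fluorescence (ex 340/em 450 nm) read at t=0 and after 15 min RT. GPX4 200 nM, preincubated 30 min with compound; substrate 0.5 mM CHP.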
Phospholipid hydroperoxide glutathione peroxidase GPX4 (Homo sapiens), sequence (P36969 whole entry, looked up): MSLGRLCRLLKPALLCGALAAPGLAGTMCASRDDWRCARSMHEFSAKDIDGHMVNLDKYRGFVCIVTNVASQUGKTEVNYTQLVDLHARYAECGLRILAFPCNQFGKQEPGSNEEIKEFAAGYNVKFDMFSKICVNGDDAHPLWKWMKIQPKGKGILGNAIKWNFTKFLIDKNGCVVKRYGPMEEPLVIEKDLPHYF

Test [3] concerns the target Luciferin 4-monooxygenase (Photinus pyralis) (UniProt P08659). Briefly: Primary firefly luciferase (FLuc) qHTS assay for identification of artifact compounds. (AID 1845220). Note: nearly all actives have a fitted effect of over 60% in size. Note: potency is the fitted concentration of half-maximal effect. The method in brief:
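qHTS, 15 min compound preincubation with substrate (10 uM luciferin, 10 uM ATP) at RT, then 10 nM FLuc; 5 min; luminescence; % inhibition vs no-enzyme/DMSO controls, 4-parameter Hill fit.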

A short description of test [4]: Primary fluorescence-based thiol-reactive (MSTI) qHTS assay for identification of artifact compounds. (AID 1845221). Note: nearly all actives have a fitted effect of over 65% in size. Note: potency is the fitted concentration of half-maximal effect. The essentials:
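First, 4 uM MSTI in 2% DMSO/PBS pH 7.4 was dispensed; next, compounds were added; then plates sat 1 h at room temperature without light. Finally, emission at 598 nm was recorded.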

The nature of test [5]: Primary redox qHTS assay for identification of artifact compounds. (AID 1845223). The method in brief: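 Amplex Red (25 uM) and HRP (250 mU/mL) in HBSS, with compounds for 15 min, then 250 uM DTT for 30 min, room temperature, dark. Fluorescence 525/598 nm read; normalized to DMSO and 10 uM DA3003; Hill fit.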
The nature of test [6]: Quantitative High-Throughput drug screen in 47 multiple myeloma cell lines against the NCATS MIPE library collection: FR4_PLB cell viability assay (AID 1918924; note: nearly all actives have a fitted effect of over 35% in size; note: potency is the fitted concentration of half-maximal effect). The method in brief:
(§1)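 CellTiter-Glo luminescence (ATP) after 48 h compound exposure, 37C/5% CO2; 500 cells/well; MIPE 4.0 approved/investigational drugs pinned in; DMSO = 100%, media only = 0% viability.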

Test [7] can be described thus: Quantitative High-Throughput drug screen in 47 multiple myeloma cell lines against the NCATS MIPE library collection: Delta47_JCRB cell viability assay (AID 1918925; note: nearly all actives have a fitted effect of over 45% in size; note: potency is the fitted concentration of half-maximal effect). The essentials: (§2)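 Myeloma cells (500 per well) were exposed to MIPE 4.0 compounds by pin transfer and incubated 48 hours at 37C, 5% CO2. Viability was read as ATP by CellTiter-Glo luminescence, normalised to DMSO (100%) and media-only (0%) wells.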

A short description of test [8]: Quantitative High-Throughput drug screen in 47 multiple myeloma cell lines against the NCATS MIPE library collection: EJM_DSMZ cell viability assay (AID 1918926; note: nearly all actives have a fitted effect of over 30% in size; note: potency is the fitted concentration of half-maximal effect). The method in brief:
as §2

Test [9] can be described thus: Quantitative High-Throughput drug screen in 47 multiple myeloma cell lines against the NCATS MIPE library collection: AMO1_DSMZ cell viability assay (AID 1918927; note: nearly all actives have a fitted effect of over 30% in size; note: potency is the fitted concentration of half-maximal effect). The method in brief:
as §2

A short description of test [10]: Quantitative High-Throughput drug screen in 47 multiple myeloma cell lines against the NCATS MIPE library collection: ARP1_JJKsccF8 cell viability assay (AID 1918928; note: nearly all actives have a fitted effect of over 40% in size; note: potency is the fitted concentration of half-maximal effect). The essentials: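 Myeloma cells at 500 per well in 1536-well format treated with MIPE 4.0 library by pin transfer for 48 h at 37C, 5% CO2. Viability from ATP luminescence (CellTiter-Glo), normalized to DMSO (100%) and media-only (0%) wells.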

Test [11] can be described thus: Quantitative High-Throughput drug screen in 47 multiple myeloma cell lines against the NCATS MIPE library collection: ARD_JJKsccE7 cell viability assay (AID 1918929; note: potency is the fitted concentration of half-maximal effect). The method in brief:
as §2

Test [12] is described as follows: Quantitative High-Throughput drug screen in 47 multiple myeloma cell lines against the NCATS MIPE library collection: Karpas620_DSMZ cell viability assay (AID 1918959). Note: nearly all actives have a fitted effect of over 30% in size. Note: potency is the fitted concentration of half-maximal effect. The essentials: as §1
Test [13] concerns Nanoluciferase (engineered Oplophorus gracilirostris luciferase). Description: Primary Nanoluciferase (NLuc) qHTS assay for identification of artifact compounds. (AID 1845222). Note: series mostly up to about 54 µM. The essentials:
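Luminescence read-out of secreted NLuc in S16 cell conditioned medium (1:55); compounds tested with 15 min RT preincubation, then Nano-Glo substrate 1:100, 5 min. % inhibition vs no-enzyme and DMSO controls, 4-parameter Hill fit.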

Results filed as inconclusive are left out. Calls of active or inactive are those of the source. Calls come from the whole dose curve; as a rule, active = well fitted curve in the direction sought with a large enough effect; inconclusive = small, poorly fitted or top-dose-only effect, or another doubt; inactive = no such curve, though single readings can be large; an effect the other way counts as inactive or inconclusive.

Glutathione peroxidase 1 (Homo sapiens), sequence (P07203 whole entry, looked up): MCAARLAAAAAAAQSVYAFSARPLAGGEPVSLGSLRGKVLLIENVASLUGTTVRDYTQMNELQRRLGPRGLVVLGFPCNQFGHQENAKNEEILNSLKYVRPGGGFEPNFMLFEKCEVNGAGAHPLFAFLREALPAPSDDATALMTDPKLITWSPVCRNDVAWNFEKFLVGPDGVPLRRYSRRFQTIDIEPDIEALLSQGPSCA

Regarding `C#Cc1cccc(Nc2ncnc3cc(OC)c(OCCCCCCC(=O)NO)cc23)c1`, the Potency entry in test [1], in [2], in test [3], in [4] and in test [5] was “inactive” in each case. Moreover, the Potency in test [6] is 0.0743 µM (active); in test [7] it was 0.0662 µM (active); in test [8], 0.469 µM (active); in test [9], 52.6 nM (active); in [10] it was 118 nM (active); in [11] it was 74.3 nM (active). The Potency in [12] is 74.3 nM (active).

On to `C[C@]12CC[C@H](O)CC1=CCC1C2CC[C@]2(C)C(n3cnc4ccccc43)=CCC12` (stereo partly drawn), for which the Potency entry in [1], in test [2], in test [3], in test [4], in test [5] and in test [9] was “inactive” in each case. In addition, the Potency entry in [11] and in test [12] was “inactive” throughout.

Turning to `COc1cc(-c2nn(C3CCC(N4CCN(C(C)=O)CC4)CC3)c3ncnc(N)c23)ccc1NC(=O)c1cc2ccccc2n1C` (stereo not drawn), the Potency entry in [1], in test [2], in test [3], in [4] and in test [5] was “inactive” each time. Further, the figures for the Potency in [6], in [9] and in test [11] were 5.26 µM (active), 590 nM (active) and 372 nM (active), respectively.

On to `Cc1c(Cn2c(C)nc3c(C(=O)O)cc(N4CCOCC4)cc32)cccc1C(F)(F)F`, for which the Potency result in test [1], in [2], in test [3], in [13], in test [5] and in test [11] was “inactive” each time. The Potency entry in test [12] is “inactive”. The Potency in test [6] is 5.9 µM (active); in test [7] it was 5.9 µM (active); in test [9] it was 14800 nM (active).

`CC[C@@H]1C(=O)N(C)c2cnc(Nc3ccc(C(=O)NC4CCC(N5CCN(CC6CC6)CC5)CC4)cc3OC)nc2N1C(C)C` (stereo partly drawn): the Potency entry in test [1], in test [2], in [3], in test [4] and in test [5] was “inactive” each time. The Potency in [6] was 0.059 µM (active); in [7] it was 1.48 µM (active); in [9] it was 118 nM (active); in test [10], 132 nM (active); in test [11] it was 83.3 nM (active).

Consider `CCOC(=O)C1=C(C)NC2=C(C(=O)CC(C)(C)C2)C1c1ccc(-c2ccccc2)cc1` (stereo not drawn), for which the Potency entry in test [1], in [2], in [3], in [4] and in test [5] was “inactive” each time. In addition, the values for the Potency in test [6], in test [7] and in [10] were 20.9 µM (active), 14.8 µM (active) and 23500 nM (active), respectively.

For the molecule `CC(C)c1cnn2c(NCc3ccccc3)cc(N[C@@H](CO)[C@H](O)CO)nc12`, the Potency entry in [1], in test [2], in test [3], in [13] and in test [5] was “inactive” in each case. Further, the Potency in test [6] was 0.264 µM (active); in test [7], 0.166 µM (active); in test [9] it was 118 nM (active); in test [10], 264 nM (active); in test [11] it was 148 nM (active).

For `CCCCCN(CCC12CC3CC(CC(C3)C1)C2)C(=O)NCCCc1ccncc1`, the Potency entry in test [1], in [2], in [3], in [13] and in [5] was “inactive” throughout. In addition, the Potency in [6] was 18.7 µM (active); in [8] it was 23.5 µM (active); in [9], 14800 nM (active); in [11] it was 11800 nM (active).

For the molecule `COc1cc(Nc2ncc(F)c(Nc3ccc4c(n3)N(COP(=O)(O)O)C(=O)C(C)(C)O4)n2)cc(OC)c1OC`, the Potency entry in [1], in [2], in [3], in [13], in test [5] and in test [6] was “inactive” throughout. In addition, the Potency in [7] is 5.9 µM (active); in test [8], 23.5 µM (active); in test [9], 5260 nM (active); in [11], 1180 nM (active).

Regarding `CC1COC2(CCN(c3nc(=O)c4cc(C(F)(F)F)cc([N+](=O)[O-])c4s3)CC2)O1` (stereo not drawn), the Potency result in [1], in test [2], in test [3], in test [13], in test [5] and in test [6] was “inactive” in each case. Also, the Potency result in test [7], in test [8], in test [9], in test [10], in [11] and in test [12] was “inactive” each time.

For the molecule `Cc1ccc2nc(NC(=O)CSc3nc4c(c(=O)n3-c3ccccc3)SCC4)sc2c1`, the Potency result in test [1], in test [2], in test [3], in test [4] and in test [5] was “inactive” throughout. The Potency in [6] is 5.9 µM (active); in test [7], 18.7 µM (active); in [8] it was 6.62 µM (active); in test [9], 9350 nM (active); in test [11], 13200 nM (active).

Regarding `Cc1cnc(Nc2ccc(F)cc2Cl)nc1-c1c[nH]c(C(=O)N[C@H](CO)c2cccc(Cl)c2)c1`, the Potency entry in [1], in test [2], in [3], in [4] and in test [5] was “inactive” each time. Further, the Potency in test [6] is 29.6 µM (active); in test [7], 7.43 µM (active); in [9], 4180 nM (active); in [10] it was 23500 nM (active); in test [11], 14800 nM (active); in test [12], 1050 nM (active).

Turning to `Cc1cn(-c2cc(NC(=O)c3ccc(C)c(Nc4nccc(-c5cccnc5)n4)c3)cc(C(F)(F)F)c2)cn1`, the Potency entry in test [1], in [2], in test [3], in test [4], in [5] and in test [7] was “inactive” throughout. Further, the Potency result in test [9] and in test [12] was “inactive” each time. Moreover, the figures for the Potency in test [6] and in test [8] were 20.9 µM (active) and 18.7 µM (active), respectively.

Consider `O=C(Nc1ncc(-c2cc(C(F)F)nn2-c2c(Cl)cccc2Cl)s1)C1CC1`, for which the Potency entry in [1], in test [2], in test [3], in [4] and in test [5] was “inactive” in each case. The Potency in [6] is 0.235 µM (active); in [7], 0.332 µM (active); in [9], 235 nM (active); in test [10], 418 nM (active); in test [11] it was 296 nM (active).

Regarding `OCc1ccc(-c2ccc(-c3ccc(CO)s3)o2)s1`, the Potency result in [1], in [2], in test [5], in [11] and in test [12] was “inactive” throughout. The Potency in [3] was 1.31 µM (active); in [4], 2.6 µM (active); in test [7], 20.9 µM (active); in test [8], 11.8 µM (active); in test [10], 18700 nM (active).
